PubChem BioAssay AID602123 (The Scripps Research Institute Molecular Screening Center, 2011)
In all, about 360,000 compounds went through this assay and about 1,500 (0.42%) were called active. What follows is part of a selection rich in actives, with near analogues and random picks from the rest. A number with no mark means an inactive call. Cut-off read from the data, not from the text of the source: active = inhibition above about 13% (passing the limit was not always enough); inactive = the rest.

Target: Lon protease (Escherichia coli (strain K12)) (UniProt P0A9M0)
Sequence (P0A9M0 whole entry, looked up): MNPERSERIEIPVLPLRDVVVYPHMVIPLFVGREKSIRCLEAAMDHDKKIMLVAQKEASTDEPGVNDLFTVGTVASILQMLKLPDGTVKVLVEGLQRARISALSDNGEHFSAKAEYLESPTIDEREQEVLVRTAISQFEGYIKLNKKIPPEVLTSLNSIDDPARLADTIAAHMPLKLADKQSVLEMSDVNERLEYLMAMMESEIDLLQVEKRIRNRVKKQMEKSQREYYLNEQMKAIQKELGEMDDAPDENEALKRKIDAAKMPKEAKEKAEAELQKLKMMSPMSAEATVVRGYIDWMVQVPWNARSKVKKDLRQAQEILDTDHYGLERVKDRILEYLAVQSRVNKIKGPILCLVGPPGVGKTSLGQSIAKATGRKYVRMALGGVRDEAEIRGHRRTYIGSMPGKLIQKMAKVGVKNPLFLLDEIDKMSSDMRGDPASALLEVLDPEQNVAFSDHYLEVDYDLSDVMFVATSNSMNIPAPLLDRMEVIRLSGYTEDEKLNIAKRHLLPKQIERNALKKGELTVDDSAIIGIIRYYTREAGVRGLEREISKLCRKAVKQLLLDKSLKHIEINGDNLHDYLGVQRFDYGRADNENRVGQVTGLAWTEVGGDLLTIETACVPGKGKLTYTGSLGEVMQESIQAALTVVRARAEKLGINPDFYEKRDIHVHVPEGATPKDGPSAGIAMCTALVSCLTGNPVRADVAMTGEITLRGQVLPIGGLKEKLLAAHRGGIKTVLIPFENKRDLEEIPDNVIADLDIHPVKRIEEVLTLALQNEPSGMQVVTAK
Assay: E. coli eLon protease inhibition – biochemical, fluorescence polarization, primary screen (AID 602123);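 note: 0% = enzyme with probe and DMSO and 100% = no enzyme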
Details: purified E. coli Lon protease, at 7.94 µM, hits give high values

Compound | inhibition
Cc1ccc2c(c1)nnc1nnc(SCC(=O)O)n12 | 62% (active)
NC1=C([N+](=O)[O-])C(c2ccccc2)C2=C(CCCC2=O)O1 (stereo not drawn) | -4.86%
CCCCC(O)(CCCC)C(=O)NN(C(=O)CCl)c1ccccc1 | -2.85%
O=C(COC(=O)CNS(=O)(=O)c1ccccc1)NC12CC3CC(CC(C3)C1)C2 | -4.78%
Cc1[nH]c2ccccc2c1CCN(Cc1cccs1)C(=S)NC(C)(C)C | -6.78%
COc1ccc(CNCCCO)cc1OC | 8.73%
Cc1ccc(S(=O)(=O)CCC(=O)OCC(=O)NCCc2ccc(S(N)(=O)=O)cc2)cc1 | -12.1%
COc1ccc2[nH]c(C)c(CCN(Cc3cccs3)C(=S)Nc3ccccc3OC)c2c1 | 18.1% (active)
CCn1c(CSc2nncn2-c2ccc(OC)cc2)nc2cc(S(=O)(=O)N(C)C)ccc21 | 3.36%
COCCn1c(SCC(=O)Nc2nc(C)cs2)nnc1C(C)C | 6.46%
COC(=O)c1cc(NC(=O)c2cc(C(C)(C)C)nn2Cc2cccc(C)c2)ccc1N1CCOCC1 | 7.4%
Cc1nc(N)sc1-c1ccccc1 | -2.59%
COc1cc(CNCc2ccc3c(c2)OCO3)c([N+](=O)[O-])cc1OC | -8.35%
Cc1ccc(S(=O)(=O)CCC(=O)OCC(=O)N(C)Cc2ccccc2)cc1 | 5.85%
O=C1C=C(NCCNc2c(F)c(F)c(CO)c(F)c2F)CCC1 | 16.1% (active)
COc1ccc(C)cc1NC(=O)CNCc1cccs1 | 5.01%
CN(Cc1cn(Cc2ccc(C(F)(F)F)cc2)nn1)C1CN(Cc2cn(Cc3ccc(C(F)(F)F)cc3)nn2)S(=O)(=O)C1 (stereo not drawn) | 4.67%
C/C(=N/NC(=O)CSc1ccccn1)c1ccc([N+](=O)[O-])cc1 | -0.59%
COC(=O)[C@]12CCCCC=C1N(CCC1=CCCCC1)C(=O)[C@H](CC(=O)NCC1CCCCC1)C2 | -2.93%
O=C1c2ccccc2C(=O)c2c1cccc2N1CCN(Cc2ccccc2)CC1 | 5.59%

Compound | inhibition
CC1=NN(C(=O)CCCc2ccccc2)C(O)(C(F)(F)F)C1 (stereo not drawn) | -1.58%
CC(C)NC(=O)Nc1cccc2c1O[C@@H](CN(C)S(=O)(=O)c1ccc(F)cc1)[C@@H](C)CN([C@H](C)CO)C2=O | -17.1%
O=C(CSc1n[nH]c(-c2cccnc2)n1)Nc1ccnc2ccccc12 | -1.63%
CSc1nc(C)nc(C2CC2)c1C#N | 5.92%
CCN1C(=O)[C@H]2[C@@H](c3ccc(-c4ccc(F)cc4)cc3)N[C@@](Cc3ccccc3)(C(=O)OC)[C@H]2C1=O | -0.32%
CC(C)N1CCC(=NNc2ccc([N+](=O)[O-])cc2S(=O)(=O)N2CCOCC2)CC1 | 1.91%
Cc1ccc(-c2nc(CS(=O)CC(=O)NC3CCCC3)c(C)o2)cc1 (stereo not drawn) | -12.5%
O=C(/C=C/c1cccc(C(F)(F)F)c1)N1CCN(c2ccccn2)CC1 | 8.73%
CCNC(=S)N1CCN(S(=O)(=O)c2ccc(Cl)s2)CC1 | 3.82%
c1ccc(C(=NNc2nc3ccccc3s2)c2ccccn2)cc1 | 131% (active)
COc1cccc(N(CC(=O)NCc2ccccc2)C(=O)CCC(=O)Nc2nccs2)c1 | -5.92%
CCCn1c(SCC(=O)Nc2c(C)cccc2C)nnc1C(C)C | 14.6% (active)
O=C(c1cccc(Br)c1)N1CCN(C2=NS(=O)(=O)c3ccccc32)CC1 | -1.34%
Cc1cnc(CN(C)C(=O)C2CCC(=O)N(CCc3cccc(F)c3)C2)[nH]1 (stereo not drawn) | 0.28%
Cc1cc(NS(=O)(=O)c2ccc(NC(=S)NC(=O)c3ccc(F)cc3Cl)cc2)no1 | 2.44%
Cc1ccc(N(C(=O)c2sc(C)nc2C)C(C(=O)NC(C)(C)C)c2ccncc2)cc1 (stereo not drawn) | 2.66%
Cc1cccc(C)c1N1CCN(S(=O)(=O)N2CCCCC2)CC1 | 2.21%
COc1nc(N(C)C)nc(N2CC(=O)N(CCNS(=O)(=O)c3ccc(C)cc3)C2=N)n1 | -0.47%
O=C(CSCc1ccc([N+](=O)[O-])cc1)Nc1cccc(C(=O)Nc2ccccc2C(=O)O)c1 | -7.21%
CC(=O)NC(=S)Nc1ccc(NC(=S)NC(=O)c2ccc([N+](=O)[O-])cc2)cc1 | 21.3% (active)

Compound | inhibition
COc1cc(OC)cc(C(=O)NNC(=O)Cc2cccs2)c1 | -9.81%
COc1ccc(/C=C/CN2CCCC(C(=O)c3cc(F)ccc3F)C2)cc1 (stereo not drawn) | -0.58%
c1ccc(-c2ccc3c(c2)NC(C2Nc4cc(-c5ccccc5)ccc4O2)O3)cc1 (stereo not drawn) | -3.71%
CCOC(=O)c1cc2cc(OC)ccc2n1C1CCN(C)CC1 | 3.4%
O=C(COC(=O)Cn1cnc2ccccc21)Nc1cccc2c1C(=O)c1ccccc1C2=O | 49.2% (active)
Cc1cccc(N2CCC(NCc3c(C(=O)N4CCCCC4)nc4c(C)cccn34)CC2)c1 | 29% (active)
CSc1ccc(C(=O)C2CCCN(C(=O)c3ccc(C)nc3)C2)cc1 (stereo not drawn) | -8.1%
COc1ccccc1C(=O)NCCC(=O)NC(C)CCc1ccccc1 (stereo not drawn) | 2.26%
COc1ccc(C(=O)NC(C)CCc2ccccc2)c(OC)c1 (stereo not drawn) | 35.8% (active)
CC1(C)CC(N2CCN(C(c3ccccc3)c3ccccc3)CC2)=CC(=[N+]2CCCCC2)C1 | -3.99%
COc1ccc(NCc2nnc(SCc3ccccc3)n2-c2ccc(OC)cc2)cc1 | -3.02%
COc1ccc(-c2ocnc2C(=O)Nc2ccc3c(c2)CCC3)cc1 | 11.4%
COC(=O)CNS(=O)(=O)c1ccc(Cc2ccc(S(=O)(=O)NCC(=O)OC)cc2)cc1 | 5.06%
CCOC(=O)c1cccc(NC(=O)C2CCCN(S(=O)(=O)c3cnc[nH]3)C2)c1 (stereo not drawn) | -1.61%
Cc1cccn2c(=O)c3cc(C#N)c(=NC(=O)c4cccnc4)n(CC4CCCO4)c3nc12 (stereo not drawn) | 21.1% (active)
CC(NC(=S)Nc1ccc(S(N)(=O)=O)cc1)c1ccc2c(c1)OCO2 (stereo not drawn) | 4.89%
COCCNC(=O)Nc1ccc2nc(-c3ccco3)c(-c3ccco3)nc2c1 | 25.9% (active)
Cn1nc(C(F)(F)F)c2cc(NC(=O)OCC(C)(C)C)sc21 | -3.72%
